RORg inh: blocks mouse ROR gamma transcriptional activity; 310,000 compounds, 5.4% hits; Potency, µM (highest dose often 53.6 µM), usual class: inhibitors; Drosophila S2 Gal4-RORgamma UAS-luciferase reporter, 20 h; P51450; further: nearly all actives have a fitted effect of over 60% in size
Target sequence (P51450 whole entry, looked up, the tested form may be a part): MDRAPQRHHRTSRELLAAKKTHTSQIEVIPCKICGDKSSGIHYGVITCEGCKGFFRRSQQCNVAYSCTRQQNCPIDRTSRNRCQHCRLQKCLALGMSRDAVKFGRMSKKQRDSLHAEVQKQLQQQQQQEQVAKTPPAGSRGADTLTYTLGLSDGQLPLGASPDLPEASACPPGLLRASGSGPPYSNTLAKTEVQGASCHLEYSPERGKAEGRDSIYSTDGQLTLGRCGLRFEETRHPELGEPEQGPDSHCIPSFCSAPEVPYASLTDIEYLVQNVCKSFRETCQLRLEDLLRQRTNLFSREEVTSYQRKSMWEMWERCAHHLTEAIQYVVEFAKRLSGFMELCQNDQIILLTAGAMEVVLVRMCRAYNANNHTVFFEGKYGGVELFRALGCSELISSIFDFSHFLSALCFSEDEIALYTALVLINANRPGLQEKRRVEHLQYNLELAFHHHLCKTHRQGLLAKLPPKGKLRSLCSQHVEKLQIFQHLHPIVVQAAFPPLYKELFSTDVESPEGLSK
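Drosophila S2 cells stably expressing Gal4-DBD/mouse RORγ fusion under metallothionein promoter plus UAS-luciferase; compound 1 h, then 700 uM CuSO4 induction for 20 h at ambient temperature; inhibition read as reduced luminescence.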
Gal4-VP16 FLuc: counter-screen for ROR gamma inhibitors: Gal4-VP16 reporter; Drosophila S2 Gal4-VP16 UAS-luciferase, luminescence, 20 h; Potency, µM (top dose mostly 53.6 µM), most hits filed as inhibitors; 310,000 compounds, 3.5% hits;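 further: Gal4-VP16 expression switched on by copper sulfate through the metallothionein promoter; nearly all actives have a fitted effect of over 50% in size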
Luc counter: counter-screen: inhibitors of Kinase-Glo firefly luciferase. Q27757. Potency, µM (highest dose often 38.3 µM), most hits filed as inhibitors. AID 1379. 200,000 compounds, 0.28% hits. Kinase-Glo luciferase, ATP luminescence, 8 min; further: nearly all actives have a fitted effect of over 60% in size
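Luminescence was the read-out, taken after 8-minute incubation at ambient temperature. Luciferase turned over luciferin with 10 uM ATP in imidazole pH 7.2 buffer containing KCl, MgCl2, Tween 20 and BSA.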
Of the large screens only hits and unclear results are named; the others gave an inactive call; ! = a repeat was not active. An excerpt weighted towards active compounds, which were near 6.4% of everything screened. The call rests on the fitted dose curve; in most records, active means well fitted curve in the direction sought with a large enough effect; inconclusive means small, poorly fitted or top-dose-only effect, or another doubt; inactive means no such curve, though single readings can be large; an effect the other way counts as inactive or inconclusive.

OC[C@H]1OC(O)[C@H](O)[C@@H](O)[C@@H]1O (some centres not stated)	none (no result: Luc counter)
CCCC[C@H]1C2=C3[C@@H](CC(C(=O)OC)=C[C@@H](C(=O)OC)[C@H]3C(C)(C)C2=O)n2c(=O)n(C)c(=O)n21	none (no result: Luc counter)
COc1ccc(C(=O)NC=C2C(=O)OC(C)(C)OC2=O)cc1	none
CCN(CC(=O)Nc1ccccc1Br)Cc1nc2ccccc2c(=O)[nH]1	RORg inh 11µM, Gal4-VP16 FLuc inconclusive
CC1CCCCC1NC(=S)NC(=O)c1ccccc1Br (configuration not stated)	RORg inh 2.82µM, Gal4-VP16 FLuc 5.01µM
COCCSc1nnc(NC(=O)c2ccc3c(c2)OCO3)s1	RORg inh inconclusive
O=C(NCCSCc1ccco1)Nc1ccc(Cl)cc1	RORg inh inconclusive, Gal4-VP16 FLuc inconclusive
Cc1cc(F)ccc1NC(=O)CCc1c(C)nn(-c2ccc(N3CCCCC3)nn2)c1C	RORg inh 8.91µM (no result: Luc counter)
Cc1nc(NC(=O)/C=C/c2ccccc2)sc1C(=O)Nc1ccc(Cl)cc1	Gal4-VP16 FLuc inconclusive
COc1ccc(CNC(=O)CCCCCNC(=O)N2CCn3c2nc2ccccc23)cc1	none (no result: Luc counter)
CCOC(=O)Cc1cnc(NC(=O)CSc2nc(N)cc(N)n2)s1	none
COc1cc(C(=O)NC(=S)NNC(=O)c2ccc3c(c2)OCO3)cc(OC)c1OC	RORg inh inconclusive (no result: Luc counter)
Cc1ccc(/C=N/n2c(-c3ccccn3)n[nH]c2=S)o1	RORg inh inconclusive (no result: Luc counter)
O=C(Nc1oc2ccc(Cl)cc2c(=O)c1-c1ccc(F)cc1)c1ccco1	none (no result: Luc counter)
CCCc1c(OCCCCc2nn[nH]n2)ccc(C(C)=O)c1O	RORg inh inconclusive, Gal4-VP16 FLuc 13µM!
CC(C)OC(=O)c1cc(NC(=O)c2nn(C)cc2Br)cc(C(=O)OC(C)C)c1	none
Cc1ccccc1C(=O)NNC1=NCCC1	RORg inh 12.6µM, Gal4-VP16 FLuc 14.1µM
O=C(CN1CC(c2ccccc2)CC1=O)N/N=C/c1cc(Br)ccc1O (configuration not stated)	RORg inh 4.5µM, Gal4-VP16 FLuc 3.2µM
CCC(C)C(=O)Nc1nc(C)c(-c2csc(Nc3cc(Cl)ccc3OC)n2)s1 (configuration not stated)	RORg inh inconclusive, Gal4-VP16 FLuc inconclusive
Cc1cc(Cl)ccc1OCC(=O)NN1C(=O)C2C3C=CC(C3)C2C1=O (configuration not stated)	none
CC1O[C@@H](O[C@@H]2C(O)C[C@H](O[C@@H]3C(O)C[C@@H](OC4CC[C@@]5(C)C6CC(O)[C@@]7(C)C(C8=CC(=O)OC8)CC[C@@]7(O)C6CC[C@@H]5C4)OC3C)OC2C)CC(O)[C@H]1O (some centres not stated)	RORg inh 8.9µM
C/C(=N\Nc1ccc(F)cc1)c1ccc(N2CCOCC2)c(F)c1	none (no result: Luc counter)
COc1ccc(Nc2ccc([N+](=O)[O-])cc2[N+](=O)[O-])cc1	none
O=C1NC2(CCCC2)N=C1c1ccc(F)cc1	none
O=C1CCC=C1C(O)CCc1ccccc1 (configuration not stated)	none
C[C@H]1/C=C\CC(=O)NCc2cccc(c2)CNC(=O)N[C@H]1c1ccccc1	none
COc1ccc(C2CC(c3ccccc3)=NN2c2ccc(C(N)=O)cc2)cc1 (configuration not stated)	none (no result: Luc counter)
CC(C)CCn1c(=O)c2ccccc2n2c(CN3CCOCC3)nnc12	none
CC(C)Nc1nnc(SC(C)C(=O)Nc2ccc(Cl)cn2)s1 (configuration not stated)	RORg inh inconclusive
O=C(/C=C/c1cn(-c2ccccc2)nc1-c1cccnc1)c1ccco1	RORg inh 6.3µM, Gal4-VP16 FLuc inconclusive
CCN(CC)CCCNc1nc2cc(OC)c(OC)cc2c2nc(-c3cccnc3)nn12	Gal4-VP16 FLuc inconclusive
Cc1ccc(N2C(=O)C(Cc3ccc(O)cc3)NC2=S)cc1C (configuration not stated)	none
O=C(Nc1ccccc1Cl)c1ccc(COc2ccc3c(c2)CCC3)cc1	Gal4-VP16 FLuc inconclusive
Cc1ccc(NC(=O)CN(C)Cc2nc3ccccc3c(=O)[nH]2)c(Br)c1	RORg inh 11µM, Gal4-VP16 FLuc inconclusive
CCOc1ccccc1NC(=O)CCCc1nc2ccccc2c(=O)[nH]1	none
COc1ccccc1OCCn1cc(/C=N/n2cnnc2)c2ccccc21	none
CCn1cc(/C=N/NC(=O)c2ccc(C#N)cc2F)c2ccccc21	Gal4-VP16 FLuc 10µM
COc1nccnc1NS(=O)(=O)c1ccc(NCc2ccccc2O)cc1	none (no result: Luc counter)
O=C(CSc1cccc2cccnc12)Nc1ccc(S(=O)(=O)N2CCOCC2)cc1	RORg inh 5.6µM, Gal4-VP16 FLuc inconclusive (no result: Luc counter)
O=C(COc1ccccc1Br)Nc1ccc2c(c1)OCCCO2	RORg inh 18µM (no result: Luc counter)
C/C(CC(=O)Nc1ccc([N+](=O)[O-])cc1)=N\NC(=O)c1ccccc1O	RORg inh 11µM, Gal4-VP16 FLuc 16µM (no result: Luc counter)
CCOc1cccc(C(=O)NC(=S)Nc2ccc(N3CCCC3)cc2)c1	RORg inh 2.2µM, Gal4-VP16 FLuc 6.3µM
Cc1ccc(NC(=O)c2cncc(Br)c2)cc1S(=O)(=O)N(C)C	none
Cc1[nH]n(-c2ccccc2)c(=O)c1N=Nc1cccc([N+](=O)[O-])c1	none (no result: Luc counter)
O=C(CS(=O)(=O)c1c[nH]c2ccccc12)N1CCc2ccccc21	Gal4-VP16 FLuc inconclusive (no result: Luc counter)
O=C(Nc1nnc(Cc2ccccc2)s1)c1ccccc1	RORg inh inconclusive (no result: Luc counter)
CNC(=S)NNC(=O)COc1ccc(C)c(C)c1	RORg inh 6.3µM, Gal4-VP16 FLuc 7.1µM
OC(CNC1CCCc2ccccc21)COc1ccc2ccccc2c1 (configuration not stated)	none
CCOC(=O)N1CCN(C(=S)NC(=O)c2cncc(Br)c2)CC1	RORg inh 1.1µM, Gal4-VP16 FLuc 2.5µM
CN=C1S/C(=C\c2cc(C)n(-c3ccccc3F)c2C)C(=O)N1C	RORg inh inconclusive, Gal4-VP16 FLuc 18µM
COCCn1c(=O)c(-c2cc(F)cc(F)c2)nc2cnc(OC)nc21	none
CC(C)CC(=O)NC(=S)Nc1ccc(N2CCN(C(=O)c3cccs3)CC2)cc1	RORg inh 7.1µM, Gal4-VP16 FLuc 6.3µM (no result: Luc counter)
O=C(O)c1ccccc1OS(=O)(=O)O	none (no result: Luc counter)
CNC(=O)CN(c1ccc(Oc2ccccc2)cc1)S(=O)(=O)c1ccc(C)cc1	Gal4-VP16 FLuc inconclusive (no result: Luc counter)
Cc1ccc(S(=O)(=O)N2CC(O)CC2C(=O)OCC(=O)c2ccccc2Cl)cc1C (configuration not stated)	none
COCCNc1nnc(SCC(=O)NNC(=O)c2ccccc2)s1	none
O=C(c1ccccc1)c1ccc(-c2ccc(O)cc2)cc1	RORg inh 3.5µM, Gal4-VP16 FLuc 18µM (no result: Luc counter)
CCNC(=S)N/N=C(\C)c1cccc(OC)c1	RORg inh 2.51µM
O=S1(=O)CCOCCCN1Cc1ccc(Cl)cc1	none (no result: Luc counter)

Bioassay records deposited in PubChem BioAssay by National Center for Advancing Translational Sciences (NCATS).
